Values joined by “and” are separate entries in the source; they are usually repeats but may differ in a detail not shown here. Equal values may be shown once. Results filed as inconclusive are left out. A call without a number means that no potency is given here. Where a structure was tested more than once in an assay, its records may differ in their call. Active and inactive are the calls of the source. Unless noted, calls follow the shape of the dose curve; as a rule, active = well fitted curve in the direction sought with a large enough effect in the repeat runs; inconclusive = weak or mixed curves; inactive = no such curve, though single readings can be large; an effect the other way counts as inactive or inconclusive.
Columns and labels:
[1] = qHTS RealTime-Glo MT Cell Viability Assay in HepG2 cells - 24 hour (AID 1224867); also: nearly all actives have a fitted effect of over 50% in size; also: potency is read from the fitted curve at half-maximal effect
How it was run: (§1)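 Compound treatment began 5 h after plating HepG2 cells (600/well) with NanoLuc luciferase and prosubstrate. Plates stayed at 37 C for 40 h; luminescence was captured at six time points, 0 h through 40 h.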

[2] = qHTS RealTime-Glo MT Cell Viability Assay in HEK293 cells - 32 hour (AID 1224868); also: nearly all actives have a fitted effect of over 50% in size; also: potency is read from the fitted curve at half-maximal effect
How it was run: (§2)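 Quantitative high-throughput screen of the Tox21 10K library in HEK293: cells and RealTime-Glo reagents plated together, compound added at 5 h, luminescence monitored through 40 h at 37 C.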

[3] = A CellTox Green Cytotoxicity Assay to monitor cytotoxicity in HEK293 cells - 0 hour (AID 1224869); also: nearly all actives have a fitted effect of over 50% in size; also: potency is read from the fitted curve at half-maximal effect
How it was run: (§3)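 Tox21 screen in HEK293: membrane-impermeant cyanine dye fluoresces on binding dead-cell DNA; compound pinned 5 h post-seeding, plates held at 37 C, signal read repeatedly through 40 h.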

[4] = qHTS RealTime-Glo MT Cell Viability Assay in HepG2 cells - 40 hour (AID 1224870); also: nearly all actives have a fitted effect of over 50% in size; also: potency is read from the fitted curve at half-maximal effect
How it was run: (§4)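 Real-time viability: cells seeded at 600 per well together with NanoLuc and cell-permeant prosubstrate, compounds added after 5 h incubation. Luminescence tracked at 0, 8, 16, 24, 32 and 40 h of exposure.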

[5] = A CellTox Green Cytotoxicity Assay to monitor cytotoxicity in HEK293 cells - 40 hour (AID 1224871); also: nearly all actives have a fitted effect of over 45% in size; also: potency is read from the fitted curve at half-maximal effect
How it was run: as §3

[6] = qHTS RealTime-Glo MT Cell Viability Assay in HEK293 cells - 40 hour (AID 1224874); conditions: RealTime-Glo luminescence; max response: stronger effect = lower value; also: nearly all actives have a fitted effect of over 50% in size; also: potency is read from the fitted curve at half-maximal effect
How it was run: (§5)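 HEK293 + NanoLuc + prosubstrate, 600 cells/well; 5 h, 37 C/5% CO2; compound 23 nL in DMSO by pintool; 37 C; luminescence read at 0, 8, 16, 24, 32 and 40 h time points.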

[7] = A CellTox Green Cytotoxicity Assay to monitor cytotoxicity in HEK293 cells - 24 hour (AID 1224875); also: nearly all actives have a fitted effect of over 45% in size; also: potency is read from the fitted curve at half-maximal effect
How it was run: as §3

[8] = A CellTox Green Cytotoxicity Assay to monitor cytotoxicity in HepG2 cells - 16 hour (AID 1224876); also: nearly all actives have a fitted effect of over 45% in size; also: potency is read from the fitted curve at half-maximal effect
How it was run: (§6)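 Measurements at 0, 8, 16, 24, 32 and 40 h of treatment captured CellTox Green fluorescence in HepG2 cells that had been co-plated with reagent and preincubated 5 h at 37 C/5% CO2.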

[9] = qHTS RealTime-Glo MT Cell Viability Assay in HepG2 cells - 32 hour (AID 1224877); also: nearly all actives have a fitted effect of over 55% in size; also: potency is read from the fitted curve at half-maximal effect
How it was run: as §1

[10] = A CellTox Green Cytotoxicity Assay to monitor cytotoxicity in HepG2 cells - 24 hour (AID 1224878); also: nearly all actives have a fitted effect of over 45% in size; also: potency is read from the fitted curve at half-maximal effect
How it was run: as §6

[11] = A CellTox Green Cytotoxicity Assay to monitor cytotoxicity in HepG2 cells - 40 hour (AID 1224879); also: nearly all actives have a fitted effect of over 40% in size; also: potency is read from the fitted curve at half-maximal effect
How it was run: as §6

[12] = qHTS RealTime-Glo MT Cell Viability Assay in HEK293 cells - 0 hour (AID 1224880)
How it was run: as §5

[13] = A CellTox Green Cytotoxicity Assay to monitor cytotoxicity in HepG2 cells - 0 hour (AID 1224882); also: nearly all actives have a fitted effect of over 35% in size; also: potency is read from the fitted curve at half-maximal effect
How it was run: as §6

[14] = qHTS RealTime-Glo MT Cell Viability Assay in HEK293 cells - 16 hour (AID 1224872); also: nearly all actives have a fitted effect of over 50% in size; also: potency is read from the fitted curve at half-maximal effect
How it was run: as §2

[15] = qHTS RealTime-Glo MT Cell Viability Assay in HepG2 cells - 8 hour (AID 1224873); also: nearly all actives have a fitted effect of over 55% in size; also: potency is read from the fitted curve at half-maximal effect
How it was run: as §4

[16] = A CellTox Green Cytotoxicity Assay to monitor cytotoxicity in HEK293 cells - 32 hour (AID 1224881); also: nearly all actives have a fitted effect of over 40% in size; also: potency is read from the fitted curve at half-maximal effect
How it was run: as §3

[17] = qHTS assay to identify small molecule agonists of the estrogen related receptor (ERR) signaling pathway from Tox21 library (AID 1224849; calls by dose curve; also: nearly all actives have a fitted effect of over 15% in size); conditions: ERR reporter cell line, ONE-Glo luciferase, 18 h; at 92.4 µM (top of the series) unless noted
How it was run: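 Tox21 compounds tested for ERR agonism in an NTP reporter cell line: 18 h treatment at 37 C, then ONE-Glo luminescence.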

[18] = qHTS assay to identify small molecule antagonists of the estrogen related receptor (ERR) signaling pathway from Tox21 library (AID 1224848); also: nearly all actives have a fitted effect of over 50% in size; also: potency is read from the fitted curve at half-maximal effect
How it was run: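 ERR cell line, 2,000 cells/well. 6 h settle, then compound (DMSO) added; 18 h at 37 C; ONE-Glo luminescence after 30 min RT.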

SMILES | Potency [1] | Potency [2] | Potency [3] | Potency [4] | Potency [5] | Potency [6] | Potency [7] | Potency [8] | Potency [9] | Potency [10] | Potency [11] | Potency [12] | Potency [13] | Potency [14] | Potency [15] | Potency [16] | max response [6] | activity change, positive = activation [17] | Potency [18]
CCCCOc1ccc(C(=O)CCN2CCCCC2)cc1 | 21.3 µM (active) | 16.9 µM (active) | inactive | 6.74 µM (active) | 19 µM (active) | 13.4 µM (active) | 16.9 µM (active) | 19 µM (active) | 10.7 µM (active) | 19 µM (active) | 19 µM (active) | inactive | inactive | – | – | – | – | – | –
N#CSCSc1nc2ccccc2s1 | 38.9 µM (active) | 19.5 µM (active) | inactive | 24.5 µM (active) | 11 µM (active) | – | 11 µM (active) | 54.9 µM (active) | 30.9 µM (active) | 43.6 µM (active) | 21.9 µM (active) | inactive | inactive | 15.5 µM (active) | 49 µM (active) | 12.3 µM (active) | – | – | –
Nc1ccc2cc3ccc(N)cc3nc2c1 | – | 871 nM (active) and 2.13 µM (active) | 38.9 µM (active) and 21.3 µM (active) | 9.52 µM (active) | 43.6 µM (active) and 21.3 µM (active) | 436 nM (active) and 2.13 µM (active) | 43.6 µM (active) and 21.3 µM (active) | 49 µM (active) and 21.3 µM (active) | – | 49 µM (active) and 23.9 µM (active) | 49 µM (active) and 21.3 µM (active) | inactive | 49 µM (active) and 23.9 µM (active) | 6.16 µM (active) and 9.52 µM (active) | inactive | 43.6 µM (active) and 21.3 µM (active) | – | – | –
CCCCN(CCCC)CCC(O)c1cc2c(Cl)cc(Cl)cc2c2cc(C(F)(F)F)ccc12 (stereo unspecified) | – | inactive | inactive | – | inactive | – | inactive | inactive | – | – | 23.9 µM (active) | inactive | – | inactive | inactive | inactive | – | – | –
C=CC(=O)OCC(O)COc1ccccc1 (stereo unspecified) | – | inactive | – | inactive | – | – | inactive | inactive | inactive | inactive | – | inactive | inactive | inactive | – | – | 8.54% (inactive) | – | –
CCCCCCCC/C=C\CCCCCCCC(=O)NCc1ccc(O)c(OC)c1 | inactive | 2.68 µM (active) | – | – | inactive | 4.25 µM (active) | inactive | – | inactive | inactive | inactive | inactive | inactive | 1.69 µM (active) | inactive | inactive | – | – | –
CCCCCCCCCCCC(=O)N(CC)CC | inactive | inactive | inactive | inactive | inactive | – | inactive | inactive | inactive | inactive | inactive | inactive | inactive | inactive | inactive | inactive | -24.4% (inactive) | – | –
CC(NCCC(c1ccccc1)c1ccccc1)c1ccccc1 (stereo unspecified) | 21.3 µM (active) | 19 µM (active) | inactive | 21.3 µM (active) | 21.3 µM (active) | 16.9 µM (active) | 21.3 µM (active) | 23.9 µM (active) | 23.9 µM (active) | 16.9 µM (active) | 15.1 µM (active) | – | inactive | 21.3 µM (active) | – | 21.3 µM (active) | – | – | –
Clc1ccc(C(c2ccccc2Cl)C(Cl)Cl)cc1 (stereo unspecified) | inactive | – | inactive | inactive | inactive | – | inactive | inactive | inactive | inactive | inactive | inactive | inactive | – | – | inactive | -26.4% (inactive) | – | –
CN(C)CCCN1c2ccccc2CCc2ccccc21 | inactive | inactive | inactive | inactive | 43.6 µM (active) and inactive | – | inactive | – | inactive | 49 µM (active) | 54.9 µM (active) | – | inactive | inactive | – | inactive | – | – | –
O=C1Nc2ccc(Cl)cc2[C@@](C#CC2CC2)(C(F)(F)F)O1 | – | 23.9 µM (active) | inactive | – | – | 23.9 µM (active) | – | – | – | – | – | inactive | – | 21.3 µM (active) | – | – | – | – | –
CCCCCCCC/C=C\CCCCCCCC(=O)N(C)CC(=O)O | inactive | – | inactive | inactive | 34.7 µM (active) | – | 34.7 µM (active) | inactive | inactive | – | – | inactive | inactive | – | inactive | – | – | -30% (inactive) | –
COC(=O)C1=C(C)NC(C)=C(C(=O)OCCCN2CCC(c3ccccc3)(c3ccccc3)CC2)C1c1cccc([N+](=O)[O-])c1 (stereo unspecified) | – | 10.7 µM (active) | inactive | – | inactive | 10.7 µM (active) | inactive | inactive | – | inactive | – | inactive | inactive | 9.52 µM (active) | – | inactive | – | – | 10.6 µM (active)
CCC(C)c1cc([N+](=O)[O-])cc([N+](=O)[O-])c1OC(=O)OC(C)C (stereo unspecified) | 54.9 µM (active) | – | inactive | – | inactive | – | inactive | inactive | – | – | – | inactive | inactive | – | 43.6 µM (active) | inactive | – | – | 19.3 µM (active)
S=P(N1CC1)(N1CC1)N1CC1 | inactive | – | inactive | inactive | inactive | – | inactive | inactive | inactive | inactive | inactive | inactive | inactive | inactive | inactive | inactive | – | -21.7% (inactive) | –
C[C@@]12C(=O)OC(=O)[C@]1(C)C1CCC2O1 | 4.77 µM (active) | 6.01 µM (active) | inactive | 1.69 µM (active) | inactive | 6.01 µM (active) | inactive | 23.9 µM (active) | 1.51 µM (active) | 19 µM (active) | 10.7 µM (active) | inactive | inactive | 5.35 µM (active) | – | inactive | – | – | –
CCC(C)(C)c1cc(O)c(C(C)(C)CC)cc1O | – | 30.9 µM (active) | inactive | – | – | 34.7 µM (active) | – | inactive | – | – | 49 µM (active) | inactive | inactive | 21.9 µM (active) | – | – | – | – | 68.6 µM (active)
CCCCNc1c(C(=O)OCC)c(C)nc2c1cnn2CC | inactive | 21.3 µM (active) | inactive | inactive | inactive | – | inactive | inactive | inactive | inactive | – | inactive | inactive | – | inactive | inactive | – | – | –
CCCN(CCc1cccs1)[C@H]1CCc2c(O)cccc2C1 | inactive | 19 µM (active) | inactive | inactive | 23.9 µM (active) | 21.3 µM (active) | – | – | inactive | – | 23.9 µM (active) | inactive | – | 15.1 µM (active) | inactive | – | – | -19.8% [at 42.5 µM] (inactive) | –
COC(=O)NCCC[Si](OC)(OC)OC | inactive | inactive | – | inactive | inactive | – | inactive | – | inactive | inactive | inactive | inactive | – | inactive | inactive | inactive | 15.5% (inactive) | – | inactive
Nc1cc(Cl)c([N+](=O)[O-])cc1O | inactive | – | inactive | inactive | inactive | – | inactive | inactive | inactive | inactive | inactive | inactive | – | – | inactive | inactive | – | – | inactive
Cc1cccc(C)c1NC(=O)CN1CCN(CCCC(c2ccc(F)cc2)c2ccc(F)cc2)CC1 | 23.9 µM (active) | 9.52 µM (active) | inactive | 23.9 µM (active) | 21.3 µM (active) | – | – | 26.8 µM (active) | 23.9 µM (active) | 23.9 µM (active) | 23.9 µM (active) | inactive | inactive | 10.7 µM (active) | – | 19 µM (active) | – | – | –
Cc1c(-c2ccc(O)cc2)n(Cc2ccc(OCCN3CCCCCC3)cc2)c2ccc(O)cc12 | 15.1 µM (active) | 3.01 µM (active) | inactive | 9.52 µM (active) | 16.9 µM (active) | – | 21.3 µM (active) | 23.9 µM (active) | 9.52 µM (active) | 19 µM (active) | 8.49 µM (active) | inactive | inactive | 2.68 µM (active) | – | 19 µM (active) | – | – | –

— PubChem BioAssay (Tox21)
